According to PubChem BioAssay:
Active and inactive are the calls of the source.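 The calls were made as follows, unless noted: active = fluorescence slope higher than the sample average by over 3 SD (cut at about -0.22 in these data, passing the limit was not always enough); inactive = the rest.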

Experiments:
[1] = inhibitors of TNFa-induced NFkB p65 translocation, primary screen, imaging, HUVEC, MLSMR starter and 10KST1 sets (AID 438;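 active = inhibition above 20% together with a positive visual image hit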;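 also: compound added about 3h40 before a 20 min TNFalpha stimulation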;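 as to inhibition: signal is the nuclear over cytoplasmic p65 intensity ratio per well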); conditions: HUVEC TNFa-induced p65 nuclear translocation; cell count: measured here: nuclei count (cytotoxicity indicator), at 2.08 µM; inhibition: at 2 µM, stronger effect = higher value, 0% TNFa-plus-vehicle, 100% no-TNFa wells
[2] = inhibitors of mutant huntingtin aggregation, primary screen, imaging, exon1htt(103Q)mCFP cells, high-content imaging (AID 483;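 active = visual image review flags a hit and inhibition of aggregation exceeds 20%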;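 also: compound exposure lasted 3 days before fixation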;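 as to nuclei count: percent of the per-plate median nuclei count of sample wells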); conditions: exon1htt(103Q)mCFP cell line, aggregate imaging, at 2 µM; inhibition of aggregation: stronger effect = higher value; nuclei count: measured here: cell count, toxicity
[3] = inhibitors of E-selectin induction by TNFa, primary screen, imaging, HUVEC, immunofluorescence, MLSMR starter and 10KST1 sets (AID 487;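 active = visually confirmed hit in the image check and inhibition above 20%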;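 as to inhibition: signal is fraction of cell area covered by stained E-selectin grains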;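 as to nuclei count: 100% = median nuclei count of all wells on the same plate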); conditions: HUVEC TNFalpha-induced E-selectin immunofluorescence imaging, at 2 µM; inhibition: stronger effect = higher value; nuclei count: measured here: cell number, toxicity
[4] = target: Voltage-gated potassium channel subunit beta-2 (Rattus norvegicus) (UniProt P62483); test: KvBeta enzyme negative modulators, primary screen, biochemical, NADPH fluorescence (AID 622); conditions: recombinant KvBeta, 4-cyanobenzaldehyde reduction, at 10 µM, stronger effect = higher value;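 also: slope of raw intensity against log time taken from 70 to 1610 s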
Sequence of Voltage-gated potassium channel subunit beta-2 (Rattus norvegicus) (P62483 whole entry, looked up): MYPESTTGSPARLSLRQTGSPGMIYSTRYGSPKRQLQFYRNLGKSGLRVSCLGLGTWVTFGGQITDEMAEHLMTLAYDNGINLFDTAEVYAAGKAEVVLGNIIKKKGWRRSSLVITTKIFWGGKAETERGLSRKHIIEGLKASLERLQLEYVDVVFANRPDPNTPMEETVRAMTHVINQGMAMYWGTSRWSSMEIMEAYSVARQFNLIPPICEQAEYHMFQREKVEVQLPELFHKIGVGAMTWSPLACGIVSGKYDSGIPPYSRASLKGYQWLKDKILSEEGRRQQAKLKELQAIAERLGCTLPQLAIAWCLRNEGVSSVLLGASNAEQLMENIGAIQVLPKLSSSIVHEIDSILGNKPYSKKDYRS

[5] = target: Voltage-gated potassium channel subunit beta-2 (Rattus norvegicus) (UniProt P62483); test: KvBeta positive modulators, primary screen, biochemical, NADPH fluorescence (AID 623;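 active = NADPH fluorescence slope more negative than the mean of all samples by about 3 SD, 99.7% confidence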;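 also: fluorescence intensity change per second fitted from 20 to 320 s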); conditions: Recombinant KvBeta, NADPH fluorescence decrease slope, 10 min; at 10 µM; stronger effect = lower value
[6] = target: Alpha-2C adrenergic receptor (Homo sapiens) (UniProt P18825); test: modulators of alpha2C/GIRK thallium flux, primary screen, cell-based, HEK293 alpha2C/GIRK1/2 (AID 624;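 active = fluorescence slope after compound addition differing from the mean of all screened samples at 99.7% confidence, in either direction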;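 also: slope of fluorescence ratio to pre-addition baseline per second over 15 to 24 s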); conditions: thallium flux BTC fluorescence, at 10 µM, actives lie on both sides
Sequence of Alpha-2C adrenergic receptor (Homo sapiens) (P18825 whole entry, looked up): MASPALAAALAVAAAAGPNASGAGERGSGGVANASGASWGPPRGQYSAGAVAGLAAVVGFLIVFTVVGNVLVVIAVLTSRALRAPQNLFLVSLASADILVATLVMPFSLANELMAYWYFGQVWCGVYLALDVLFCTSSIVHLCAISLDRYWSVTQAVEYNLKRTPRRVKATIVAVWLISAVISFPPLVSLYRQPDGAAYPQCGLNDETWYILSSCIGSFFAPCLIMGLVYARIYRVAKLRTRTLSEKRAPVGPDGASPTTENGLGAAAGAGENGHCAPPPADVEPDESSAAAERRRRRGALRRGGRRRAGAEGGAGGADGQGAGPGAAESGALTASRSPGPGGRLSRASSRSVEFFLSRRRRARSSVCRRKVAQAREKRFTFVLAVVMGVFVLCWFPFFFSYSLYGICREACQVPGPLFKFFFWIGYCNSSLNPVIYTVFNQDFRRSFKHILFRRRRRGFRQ

[7] = inhibitors of Sendai virus-induced IRF3 signaling, primary screen, TLR/RLR signaling modifier project, cell-based, Sendai virus stimulus, luciferase, 10K MLSCN set (AID 602276;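 active = inhibition at or above 50% at 10 µM; inactive = inhibition below 50%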;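 also: firefly luciferase from ISG56 promoter only with Renilla not read in this screen; 0% = Sendai virus plus DMSO and 100% = medium plus DMSO without virus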); conditions: HEK293 RL24 IRF3 luciferase reporter, at 10 µM, stronger effect = higher value
[8] = inhibitors of poly I:C-induced TLR3 signaling, primary screen, cell-based, poly I:C stimulus, luciferase, 10K MLSCN set (AID 602277;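 active = inhibition of the reporter signal at or above 50%; inactive = inhibition below 50%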); conditions: HEK293-TLR3 RL24 IRF3 luciferase reporter, at 10 µM, stronger effect = higher value

Structure (SMILES) | cell count [1] | inhibition [1] | inhibition of aggregation [2] | nuclei count [2] [%] | inhibition [3] | nuclei count [3] [%] | fluorescence slope [4] | NADPH fluorescence slope [5] | slope [6] | inhibition [7] | inhibition [8]
COC(=O)CCSCc1cn2cc(Cl)ccc2n1 | 373 | 2.8% (inactive) | -26.9% (inactive) | 103 | -85.2% (inactive) | 112 | -0.509 (inactive) | -1.7e-05 (inactive) | 0.00629 (inactive) | 18.6% (inactive) | 56.9% (active)
Cc1ccc(C(=O)Nc2ccc(Cl)cn2)cc1S(=O)(=O)N1CCOCC1 | 568 | -10.1% (inactive) | -0.1% (inactive) | 112 | -12.7% (inactive) | 102 | -0.503 (inactive) | 9.5e-06 (inactive) | 0.00409 (inactive) | -6.64% (inactive) | -36% (inactive)
COc1ccccc1C(=O)OCn1nnc2ccccc2c1=O | 714 | -21.1% (inactive) | 6.6% (inactive) | 103 | -15.2% (inactive) | 106 | -0.421 (inactive) | -4e-05 (inactive) | 0.00465 (inactive) | 12.3% (inactive) | 22.5% (inactive)
CC1CCc2nn(CC(=O)N3CCN(C(=O)c4ccco4)CC3)cc2C1 (centres undefined) | 758 | -8.5% (inactive) | -12% (inactive) | 112 | -41% (inactive) | 107 | -0.585 (inactive) | -5.6e-05 (inactive) | 0.0063 (inactive) | 6.35% (inactive) | 25.7% (inactive)
CSCCC(NC(=O)c1ccco1)C(=O)OC(C)C(=O)NC(=O)NC1CCCCC1 (centres undefined) | 538 | -6.1% (inactive) | 7.6% (inactive) | 88 | -79.7% (inactive) | 100 | -0.485 (inactive) | 1e-05 (inactive) | 0.00394 (inactive) | 13.1% (inactive) | 20.3% (inactive)
CCSc1nnc(NC(=O)CCNS(=O)(=O)c2cc(Br)cnc2N)s1 | 243 | -1.3% (inactive) | 3.8% (inactive) | 93.5 | 32.4% (inactive) | 80.5 | -0.444 (inactive) | 1.8e-05 (inactive) | 0.0065 (inactive) | 2.91% (inactive) | 8.81% (inactive)
Cc1nnc(NCCc2ccccc2)n(N)c1=O | 806 | -5.5% (inactive) | -21.2% (inactive) | 106 | -35% (inactive) | 121 | -0.514 (inactive) | 4.9e-06 (inactive) | 0.00506 (inactive) | 2.54% (inactive) | 5.29% (inactive)
CN(C(=O)c1ccccn1)c1nnc(-c2cccnc2)s1 | 622 | -8.7% (inactive) | 11.2% (inactive) | 93.2 | -52.7% (inactive) | 106 | -0.489 (inactive) | -5.1e-05 (inactive) | 0.0044 (inactive) | 0.693% (inactive) | -16.2% (inactive)
CCOC(=O)N1CCN(C(=O)c2ccc3c(=O)n(Cc4ccc(OC)cc4)c(=S)[nH]c3c2)CC1 | 475 | -17% (inactive) | 45.2% (active) | 59.2 | 2.4% (inactive) | 88.2 | -0.496 (inactive) | -2.2e-05 (inactive) | 0.00659 (inactive) | 11.9% (inactive) | 10% (inactive)
COc1cc(NC(=O)Nc2cccc(Cl)c2)c(OC)cc1NC(=O)CN1CCCCC1 | 709 | -15.2% (inactive) | 1% (inactive) | 126 | -45.1% (inactive) | 132 | -0.407 (inactive) | -4e-05 (inactive) | 0.00392 (inactive) | 14.5% (inactive) | -1.73% (inactive)
Cc1ccc(-c2noc(C3CCCN(C(=O)c4ccccc4)C3)n2)o1 (centres undefined) | 490 | 5.2% (inactive) | -19.1% (inactive) | 112 | -102% (inactive) | 125 | -0.372 (inactive) | -1.7e-05 (inactive) | 0.00371 (inactive) | -20% (inactive) | -111% (inactive)
Cc1nc2sc(C(c3cccs3)N3CCC(C(N)=O)CC3)c(O)n2n1 (centres undefined) | 625 | -3.9% (inactive) | -7.5% (inactive) | 105 | -47.4% (inactive) | 120 | -0.565 (inactive) | -4.6e-05 (inactive) | 0.00644 (inactive) | 14.6% (inactive) | 32.7% (inactive)
CCOc1ccccc1NC(=O)CC1Nc2cc(C)c(C)cc2NC1=O (centres undefined) | 374 | 1.8% (inactive) | 23.2% (inactive) | 94.4 | -48.5% (inactive) | 105 | -0.265 (inactive) | -1.1e-05 (inactive) | 0.00531 (inactive) | 14.6% (inactive) | 26% (inactive)
CC(C)CCNc1cc(=O)n(C)c(=O)n1C | 686 | -3.9% (inactive) | -15.5% (inactive) | 108 | 28.9% (inactive) | 88 | -0.459 (inactive) | 5e-05 (inactive) | 0.00778 (inactive) | 0.49% (inactive) | 8.23% (inactive)
